Bioassay records (PubChem BioAssay)
Shown are actives, neighbours in structure and some others; about 2.6% of the full set was active somewhere.
Gli-Sufu antag = blocks Gli-Sufu signaling in a luciferase reporter; Sufu-KO-LIGHT fibroblasts, Gli luciferase reporter luminescence; 340,000 tested, 0.74% active; inhibition, % at 5 µM; AID 588413;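 active means inhibition above about 55%, limit read from the data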;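 further: 0% = DMSO-treated cells and 100% = wells with medium but no cells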
H9c2 TAG inh = inhibitors of triacylglycerol accumulation. AID 651582. inhibition, % at 12.5 µM. 230,000 tested, 0.66% active. H9c2 cells, Nile Red lipid (TAG) fluorescence; cells loaded with 200 µM oleic acid;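 active means pattern-corrected inhibition of lipid staining of at least 50% with the nuclear-stain viability signal not falling by more than 50%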;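 further: 0% = DMSO wells and 100% = triacsin C control wells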
Jurkat NFkB inh = inhibitors of the PMA/ionomycin-induced NF-kB reporter in Jurkat cells; inhibition, % at 4 µM; 330,000 tested, 0.53% active; PMA/ionomycin-induced NF-kB luciferase reporter, luminescence; in the data active means inhibition above about 50%
697 NFkB inh = lowers PMA/ionomycin-induced NF-kB signal in 697 B cells; inhibition, % at 4 µM; 697 B-cell NF-kB luciferase reporter, 16 h; 330,000 tested, 0.33% active; in the data active means inhibition above about 35%
H9c2 protect = protects H9c2 cardiomyocytes from peroxide injury; H2O2 injury protection, ATPLite, 2 h; protection from H2O2 cell death, % at 20 µM; 360,000 tested, 0.63% active; AID 588492;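 active means compounds giving at least 50% protection of heart cells from peroxide-induced death in the single-dose screen, raw or plate-pattern-corrected value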;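 further: 0% = DMSO wells with peroxide and 100% = DMSO wells without peroxide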
NR2F2 inh = inhibitors of human COUP-TFII (NR2F2) | HEK293T NGFI-A luciferase reporter, luminescence | inhibition, % at 8.6 µM | 370,000 tested, 0.7% active | AID 686940;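 active means inhibition above a per-plate cutoff, mean inhibition of test wells between control levels plus 3 SD, cut at about 38% in these data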;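 further: cells cotransfected with COUP-TFII expression vector driving the NGFI-A reporter; 0% = median of COUP-TF2 test wells and 100% = reporter-only cells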
Target sequence (P24468 whole entry, looked up): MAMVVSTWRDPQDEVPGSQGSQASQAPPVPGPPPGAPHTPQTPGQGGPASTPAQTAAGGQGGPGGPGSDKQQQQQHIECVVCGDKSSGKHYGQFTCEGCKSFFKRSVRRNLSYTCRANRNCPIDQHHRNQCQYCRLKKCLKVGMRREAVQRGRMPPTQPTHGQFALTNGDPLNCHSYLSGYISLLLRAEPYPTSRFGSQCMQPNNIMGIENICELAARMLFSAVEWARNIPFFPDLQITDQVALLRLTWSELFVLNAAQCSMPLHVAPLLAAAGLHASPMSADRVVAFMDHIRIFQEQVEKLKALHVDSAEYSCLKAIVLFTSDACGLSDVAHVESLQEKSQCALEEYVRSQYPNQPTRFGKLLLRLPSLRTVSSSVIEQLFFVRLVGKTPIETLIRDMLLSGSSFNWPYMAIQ
Jurkat NFkB conf = lowers PMA/ionomycin-induced NF-kB signal in Jurkat cells | shares compounds with Jurkat NFkB inh | inhibition, % at 4 µM | AID 435020 | Jurkat NF-kB luciferase, 16 h | 2,700 tested, 27% active;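 active means inhibition reaching about 45% at 4 µM in either replicate, limit read from the data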;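 further: plate controls were PMA/ionomycin stimulated DMSO wells for no effect and unstimulated DMSO wells for full effect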
697 NFkB conf = lowers PMA/ionomycin-induced NF-kB signal in 697 B cells. shares compounds with 697 NFkB inh. 697 B-cell NF-kB luciferase, 16 h. inhibition, % at 4 µM. 2,000 tested, 35% active. AID 449746; in the data active means inhibition mostly above about 28%, no sharp cut-off; inactive means mostly below about 22%
* hit, by the source's call; i = inactive; . = not tested or not shown.

SMILES	Gli-Sufu antag	H9c2 TAG inh	Jurkat NFkB inh	697 NFkB inh	H9c2 protect	NR2F2 inh	Jurkat NFkB conf	697 NFkB conf
O=C(N/N=C/c1ccc(O)cc1)c1cccc(C(F)(F)F)c1	5.8	-9.0	1.9	-8.8	27.3	2.4	.	.
C[C@H]1[C@@H](NC(=O)C#Cc2ccccc2)CC[C@@]23CCCN2C(=O)CCC[C@@H]13	.	.	.	.	.	15.7	.	.
CC[C@@]1(O)C(=O)OCc2c1cc1n(c2=O)Cc2cc3c(N)cccc3nc2-1	65.2*	22.2	81.2*	77.5*	1.6	12.1	84.1*	1.2
S=c1[nH]nc(-c2ccccc2)n1/N=C/c1ccc(-c2ccccc2Cl)o1	15.3	.	-11.5	i	-3.8	15.5	.	-263.2
O=C(Nc1nc(-c2ccccn2)cs1)c1ccc(S(=O)(=O)N2CCCCC2)cc1	.	.	24.3	-26.5	.	.	.	.
COc1ccc2[nH]c3c(c2c1)CCN[C@]31C(=O)N(Cc2ccccc2)c2ccccc21	.	.	.	.	.	8.1	.	.
CN(C)c1ccc(N/C=C/C(=O)c2ccccc2)cc1	-48.8	.	-170.9	-100.2	-19.3	6.1	-48.9	.
Cc1ccc(N/C=C/C(=O)c2cccs2)cc1C	-126.6	.	-187.6	-259.5	-21.6	-27.3	-128.1	-158.8
O=C(O)c1nn(CCOc2c(Cl)cccc2Cl)c(=O)c2ccccc12	4.0	.	4.7	i	13.7	-48.7	.	i
COc1ccc(-c2nc(N)ncc2Oc2ccccc2Br)c(O)c1	-0.6	10.2	33.6	11.4	-18.7	-0.6	.	.
COc1cccc(N=Nc2ccc3ccccc3c2O)c1	-34.0	.	-196.8	i	-19.4	-16.2	-112.2	-295.1
CC(C)(O)c1[nH]c2ccc(C#N)cc2c1C(C)(C)O	1.4	.	62.9*	59.0*	.	7.2	88.1*	59.8*
Cc1cc(NC(=O)COc2ccccc2C)no1	-33.2	.	-42.2	1.4	-3.0	-28.8	.	.
COc1ccccc1C(=O)Nc1nc(-c2ccc(S(=O)(=O)N3CCOCC3)cc2)cs1	65.8*	7.2	75.9*	40.7*	31.0	71.6*	61.1*	30.1*
COc1ccccc1C(=O)Nc1cccc(C(=O)c2ccccc2)c1	-8.4	-16.4	-14.3	-12.7	5.7	-15.7	.	.
O=C(OCCc1ccccc1)c1cc(O)c(O)c(O)c1	15.9	0.7	-48.5	i	45.9	-60.2	.	-233.2
CC[C@@]1(O)C(=O)OCc2c1cc1n(c2=O)Cc2cc3c(CN(C)C)c(O)ccc3nc2-1	61.3*	-3.2	73.0*	-328.8	9.6	-5.0	95.0*	-375.4
O=C(CCl)N=c1sccn1Cc1ccc(Cl)cc1Cl	95.5*	59.5*	97.1*	98.1*	-21.8	-8.8	69.3*	101.6*
O=C(/C=C\Nc1ccccc1Br)c1ccc2c(c1)OCO2	-119.7	-1.2	-168.7	-355.7	-29.6	-18.9	-40.2	-213.1
CC[C@]12c3[nH]c4cc(CCC(=O)N(C)C)ccc4c3CCN1C(=O)[C@@H](CC(=O)NCCN1CCOCC1)C[C@@H]2C(=O)N1CCN(C(=O)C2CC2)CC1	-6.5	-3.4	.	16.1	7.3	-9.2	.	.
O=C(N/N=C/c1sc(N2CCOCC2)nc1-c1ccccc1)c1ccccc1O	-0.6	.	9.5	28.7	16.1	7.4	.	.
C/C(=N\Nc1ccc(Cl)c(C(=O)O)c1)c1ccc(Br)s1	-15.3	.	-11.3	-9.3	1.2	9.9	.	.
O=C(Nc1ccc2ccccc2c1)c1cccc(F)c1	-94.3	.	-199.7	-220.6	-10.2	-48.0	-126.6	.
Cc1ccc(/C=C2/CCc3c([nH]c4ccccc34)C2=O)cc1	-49.3	.	-156.1	-255.3	-12.1	-60.1	-91.5	-180.6
Cc1ccccc1-c1n[nH]c(=S)n1/N=C/c1c(C)nn(-c2ccccc2)c1C	-0.2	.	-11.0	-274.2	-7.2	-12.3	.	-18.8
SMILES	Gli-Sufu antag	H9c2 TAG inh	Jurkat NFkB inh	697 NFkB inh	H9c2 protect	NR2F2 inh	Jurkat NFkB conf	697 NFkB conf
COc1ccc2[nH]c3nc(SC(C)C)nnc3c2c1	-129.9	25.4	-130.0	-328.3	-16.4	-33.8	.	-342.8
CCOC(=O)c1c(C)[nH]c(C(=O)CSc2ccccc2)c1C	8.2	-127.6	-201.6	-330.4	-26.2	-31.7	-124.3	-351.2
CC(c1ccc(NC(=O)OC(C)(C)C)cc1)c1cn(C)c2ccccc12 (stereo not drawn)	.	.	.	.	.	-14.8	.	.
Cc1ccc(C(=O)/C=C/Nc2ccc([N+](=O)[O-])cc2Br)cc1	-94.4	0.2	-164.8	-187.4	-14.9	-22.1	-40.9	.
c1ccc2sc(Sc3ncnc4sccc34)nc2c1	40.1	45.4	98.3*	63.1*	-7.4	-1.2	53.4*	60.4*
COC(=O)[C@@H]1Cc2c([nH]c3ccccc23)C(C)(C)N1C(=O)CCl	20.7	.	55.1*	88.5*	-2.4	11.5	15.7	69.0*
O=C(CCl)N=c1sccn1Cc1ccccc1Cl	2.9	76.1*	91.4*	104.4*	-6.2	-4.4	71.4*	94.0*
Cc1cc(NC(=O)CSc2nc3c(sc4ccccc43)c(=O)n2CCCN2CCOCC2)n[nH]1	-77.4	.	59.1*	37.7*	14.7	-8.2	59.2*	26.6
COc1ccc(N2C(=S)N(C(=O)c3ccccc3)C(=Nc3ccccc3)C2=Nc2ccccc2)cc1	-117.5	.	-176.1	-225.4	-7.7	-23.1	-63.0	.
Cc1cccc(Cn2nc(C(C)(C)C)cc2C(=O)Nc2ccc(F)cc2)c1	-6.2	45.4	-45.0	-299.3	-7.5	-40.1	.	-369.6
Cc1ccc(NC(=O)c2ccccc2)cc1	-100.5	12.3	-89.2	-130.4	-7.9	-33.1	.	.
Cc1ccc(NC(=O)c2cnn(-c3ccccc3)c2C)cc1C	-22.1	.	-161.6	-351.4	-14.1	-31.2	-48.8	-323.1
Cc1ccc2c(c1)Cc1nc3ccccc3nc1-2	-33.3	-2.2	-188.5	-262.3	-26.2	-17.5	-81.4	-252.0
CCc1cc2c(Sc3nc4ccccc4s3)ncnc2s1	11.4	.	100.1*	82.5*	-16.1	13.7	95.9*	63.7*
COc1ccc(-c2nnc3sc(-c4ccccn4)nn23)cc1	.	.	-22.6	-29.4	.	.	.	.
Cc1ccc(-n2c(SCC(=O)Nc3ccccc3-c3ccccc3)nnc2-c2cccnc2)cc1	.	.	.	.	.	11.0	.	.
C=CCSc1nnc(-c2ccc(Cl)cc2Cl)o1	-60.6	.	-150.2	-125.1	-13.9	-47.6	-102.6	.
Cc1sc2nc(C3CC3)nc(SCC(=O)N3c4ccccc4CC3C)c2c1C (stereo not drawn)	33.1	-51.1	-74.9	i	2.9	.	.	i
COc1cccc2c1C(=O)c1c(O)c3c(c(O)c1C2=O)C[C@@](O)(C(=O)CO)C[C@@H]3O[C@H]1C[C@H](N)[C@@H](O)[C@H](C)O1	67.9*	43.2	94.0*	86.5*	-2.5	.	89.9*	92.2*
Cc1cc(N/C=C/C(=O)c2ccccc2)ccc1Br	-88.3	-9.2	-166.6	-248.2	-16.8	-55.4	-119.8	.
